Assay: inducers of IRF3 signaling, differentiated THP-1 – cell-based, PMA-stimulated THP-1, luminescence (AID 1053176)
Conditions: PMA-differentiated THP-1, IRF3 reporter luminescence; hits give high values; call rule not given here

Fraction signal, inactive:
CCn1c(-c2nonc2N)nc2c(C#CC(C)(C)O)nc(OC[C@@H](N)c3ccccc3)cc21 -0.0095
COc1ccc(-c2cc3c(N)ncnc3o2)cc1 -0.014
COc1cc(/C=N/Nc2ncnc3[nH]ncc23)ccc1O 0.001
CN(C)c1cc2c(Nc3ccc4nc(Cc5ccccc5)[nH]c4c3)ncnc2cn1 -0.006
FC(F)(F)c1ccc(-c2nn3ncccc3c2-c2ccnc(Nc3ccc4c(c3)OCCO4)n2)cc1 0.001
NS(=O)(=O)c1ccc(N=Nc2c(O)[nH]c3ccc(C(=O)NCCCn4ccnc4)cc23)cc1 -0.0065
CN1C(=O)C(c2c[nH]c3ccccc23)=C(c2c[nH]c3ccccc23)C1=O -0.0095
CN(c1ccc(NC(=O)Nc2ccc(OC(F)(F)F)cc2)cc1)c1ccnc(Nc2cccc(S(N)(=O)=O)c2)n1 -0.001
Cn1cc(C2=C(c3c4n(c5ccccc35)CCC(CN)C4)C(=O)NC2=O)c2ccccc21 (centres undefined) -0.001
CCn1c(-c2nonc2N)nc2cnc(Oc3cccc(NC(=O)c4ccc(OCCN5CCOCC5)cc4)c3)cc21 0.007
COc1cccc(-n2ncc3c(N/N=C/c4ccc(F)cc4)ncnc32)c1 -0.0025
COc1cc2ncn(-c3cc(OCc4ccccc4S(C)(=O)=O)c(C#N)s3)c2cc1OC 0.0015
COc1ccc(COc2ccc(Cc3cnc(N)nc3N)cc2OC)cc1 -0.003
CN(C)c1cc2c(Nc3ccc4c(cnn4Cc4ccccc4)c3)ncnc2cn1 -0.004
